Test results as given in the supplement of paper PMC10849652.
Targets with a hit are over-represented here; the source holds about 7,900 in all. About 0.6% of all pairs of compound and target were hits. A number with no mark means an inactive call.

Assays:
Test in all cases: log2 fold change, soluble protein after heating vs DMSO (PISA); higher = thermal stabilisation; K562 cells, 10 uM, 30 min; active = over 0.2 and 3.5 SD of the protein, either way, in both replicates (recomputed)
IRAK-1-4 Inhibitor I = compound: C1COCCN1CCN2C3=CC=CC=C3N=C2NC(=O)C4=CC(=CC=C4)[N+](=O)[O-] [IRAK-1-4 Inhibitor I]
In short: (§1)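 For each measurement, 10 μM compound was applied for 30 min to K562 cells at 2×10^6 cells/mL. Aliquots were heated for 3 min across 48°C-58°C, pooled, and extracted in PBS with 0.5% NP-40 at 4°C; the supernatant after 21,000xg for 90 min was soluble protein. This was quantified by TMTpro 16plex LC-MS/MS with channel sums equalised, and thermal stability was reported relative to control samples from duplicates, on a log2 fold-change scale.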

ibrutinib = compound: C=CC(=O)N1CCC[C@@H](n2nc(-c3ccc(Oc4ccccc4)cc3)c3c(N)ncnc32)C1 [ibrutinib]
In short: as §1

[1] = compound: CC(=O)c1cnc2ccc(-c3cc(Cl)c(O)c(Cl)c3)nc2c1N[C@H]1CC[C@H](CN(C)C)CC1
In short: as §1

ralimetinib = compound: CC(C)(C)Cn1c(N)nc2ccc(-c3[nH]c(C(C)(C)C)nc3-c3ccc(F)cc3)nc21 [ralimetinib]
In short: as §1

[2] = compound: CC(C)(O)CC(=O)NCCn1ccc2ncnc(Nc3ccc(Oc4cccc(C(F)(F)F)c4)c(Cl)c3)c21
In short: as §1

[3] = compound: CC(C)C1=C2N=C(C=C(N2N=C1)NCC3=CC=CC=C3)NCCCCCCN
In short: as §1

[4] = compound: CC(C)C[C@@H](C=O)NC(=O)[C@H](CC(C)C)NC(=O)[C@H](CC(C)C)NC(=O)OCc1ccccc1
In short: as §1

pinometostat = compound: CC(C)N(C[C@H]1O[C@@H](n2cnc3c(N)ncnc32)[C@H](O)[C@@H]1O)[C@H]1C[C@@H](CCc2nc3cc(C(C)(C)C)ccc3[nH]2)C1 [pinometostat]
In short: as §1

[5] = compound: CC1=C(C(CC(=O)N1)C2=CC=C(C=C2)C(F)(F)F)C(=O)NC3=C(C=C4C(=C3)C=NN4)F
In short: as §1

[6] = compound: CC1=C(C2=C(C=C1)C(=O)C3=CC=CC=C3N2CCCN)C
In short: as §1

[7] = compound: CC1=C(C=C(C=C1)NC(=O)C2=CC(=CC=C2)C(C)(C)C#N)NC3=CC4=C(C=C3)N=CN(C4=O)C
In short: as §1

[8] = compound: CC1=C(C=C(C=C1)NC(=O)C2=CC(=CC=C2)N(C)C)NC(=O)C3=CC=C(C=C3)O
In short: as §1

[9] = compound: CC1=CC=C(C=C1)SC2=C3C=C(SC3=CN=C2)C(=O)N
In short: as §1

[10] = compound: CC1=NC(=CC=C1)C2=C(N=C(N2)C(C)(C)C)C3=CC4=NC=CN=C4C=C3
In short: as §1

Nexturastat A = compound: CCCCN(Cc1ccc(C(=O)NO)cc1)C(=O)Nc1ccccc1 [Nexturastat A]
In short: as §1

vemurafenib = compound: CCCS(=O)(=O)Nc1ccc(F)c(C(=O)c2c[nH]c3ncc(-c4ccc(Cl)cc4)cc23)c1F [vemurafenib]
In short: as §1

[11] = compound: CCCS(=O)(=O)Nc1ccc(F)c(C(=O)c2c[nH]c3ncc(Cl)cc23)c1F
In short: as §1

[12] = compound: CCCc1cc(C)[nH]c(=O)c1CNC(=O)c1cc(-c2ccnc(N3CCN(C)CC3)c2)cc2c1cnn2C(C)C
In short: as §1

givinostat = compound: CCN(CC)Cc1ccc2cc(COC(=O)Nc3ccc(C(=O)NO)cc3)ccc2c1 [givinostat]
In short: as §1

barasertib = compound: CCN(CCCOc1ccc2c(Nc3cc(CC(=O)Nc4cccc(F)c4)[nH]n3)ncnc2c1)CCOP(=O)(O)O [barasertib]
In short: as §1

Sequence of UniProt P54252 (P54252 whole entry, looked up): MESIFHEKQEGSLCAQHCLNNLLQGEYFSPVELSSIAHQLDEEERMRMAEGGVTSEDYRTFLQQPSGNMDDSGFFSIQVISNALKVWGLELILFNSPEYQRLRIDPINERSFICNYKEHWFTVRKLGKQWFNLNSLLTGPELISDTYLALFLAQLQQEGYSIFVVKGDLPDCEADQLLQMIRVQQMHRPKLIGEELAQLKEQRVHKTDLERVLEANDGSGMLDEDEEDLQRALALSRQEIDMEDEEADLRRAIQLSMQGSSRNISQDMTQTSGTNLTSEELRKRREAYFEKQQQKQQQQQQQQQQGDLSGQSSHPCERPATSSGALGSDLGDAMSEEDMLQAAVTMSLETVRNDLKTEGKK
Sequence of UniProt Q9BTE6 (Q9BTE6 whole entry, looked up): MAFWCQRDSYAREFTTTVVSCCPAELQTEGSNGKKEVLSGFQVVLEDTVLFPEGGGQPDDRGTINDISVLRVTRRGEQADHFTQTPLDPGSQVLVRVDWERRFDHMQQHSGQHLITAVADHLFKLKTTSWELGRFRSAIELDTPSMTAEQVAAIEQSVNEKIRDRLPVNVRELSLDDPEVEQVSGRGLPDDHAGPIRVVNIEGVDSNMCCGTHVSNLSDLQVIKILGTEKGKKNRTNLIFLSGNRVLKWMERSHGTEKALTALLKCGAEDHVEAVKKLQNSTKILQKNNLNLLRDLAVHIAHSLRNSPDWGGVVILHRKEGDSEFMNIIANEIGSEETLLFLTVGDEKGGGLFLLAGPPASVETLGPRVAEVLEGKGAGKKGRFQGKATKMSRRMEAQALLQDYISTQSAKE
Sequence of UniProt O15254 (O15254 whole entry, looked up): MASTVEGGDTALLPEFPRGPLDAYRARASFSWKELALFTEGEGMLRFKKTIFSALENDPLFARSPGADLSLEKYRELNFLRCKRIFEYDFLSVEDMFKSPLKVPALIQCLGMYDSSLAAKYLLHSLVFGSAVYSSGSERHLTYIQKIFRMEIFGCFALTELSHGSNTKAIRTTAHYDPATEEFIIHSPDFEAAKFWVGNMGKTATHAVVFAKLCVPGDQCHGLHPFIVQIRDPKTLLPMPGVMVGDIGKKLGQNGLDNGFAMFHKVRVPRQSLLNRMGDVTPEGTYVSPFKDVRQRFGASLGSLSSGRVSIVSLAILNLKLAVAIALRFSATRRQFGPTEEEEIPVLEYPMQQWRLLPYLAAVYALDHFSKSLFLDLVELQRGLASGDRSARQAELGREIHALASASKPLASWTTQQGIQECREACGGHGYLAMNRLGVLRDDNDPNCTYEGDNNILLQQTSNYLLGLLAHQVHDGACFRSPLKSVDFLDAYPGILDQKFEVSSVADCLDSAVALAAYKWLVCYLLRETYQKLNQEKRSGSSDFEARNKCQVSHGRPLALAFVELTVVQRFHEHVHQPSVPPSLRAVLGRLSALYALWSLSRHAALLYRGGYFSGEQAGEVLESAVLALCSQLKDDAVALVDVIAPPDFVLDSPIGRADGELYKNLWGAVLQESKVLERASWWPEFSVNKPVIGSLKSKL
Sequence of UniProt P15056 (P15056 whole entry, looked up): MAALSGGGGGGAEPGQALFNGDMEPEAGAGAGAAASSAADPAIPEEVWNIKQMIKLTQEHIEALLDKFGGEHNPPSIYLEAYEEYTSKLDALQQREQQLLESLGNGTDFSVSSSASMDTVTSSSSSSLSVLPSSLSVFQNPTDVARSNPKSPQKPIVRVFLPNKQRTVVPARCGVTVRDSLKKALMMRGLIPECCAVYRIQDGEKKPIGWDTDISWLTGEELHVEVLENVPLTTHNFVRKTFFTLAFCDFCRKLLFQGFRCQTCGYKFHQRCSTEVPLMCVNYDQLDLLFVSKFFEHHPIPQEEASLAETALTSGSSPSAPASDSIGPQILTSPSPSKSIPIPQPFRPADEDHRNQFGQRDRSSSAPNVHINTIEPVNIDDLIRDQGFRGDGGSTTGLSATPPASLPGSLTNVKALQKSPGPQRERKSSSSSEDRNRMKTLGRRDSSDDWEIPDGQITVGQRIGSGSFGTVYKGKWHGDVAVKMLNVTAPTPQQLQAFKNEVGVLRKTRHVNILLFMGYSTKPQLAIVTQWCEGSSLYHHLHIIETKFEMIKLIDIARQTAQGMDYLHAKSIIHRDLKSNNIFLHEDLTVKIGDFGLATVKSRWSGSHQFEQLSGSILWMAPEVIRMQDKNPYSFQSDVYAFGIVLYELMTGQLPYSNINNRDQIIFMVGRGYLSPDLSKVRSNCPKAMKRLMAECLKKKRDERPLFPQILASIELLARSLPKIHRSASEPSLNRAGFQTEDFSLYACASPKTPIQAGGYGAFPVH
Sequence of UniProt O75882 (O75882 whole entry, looked up): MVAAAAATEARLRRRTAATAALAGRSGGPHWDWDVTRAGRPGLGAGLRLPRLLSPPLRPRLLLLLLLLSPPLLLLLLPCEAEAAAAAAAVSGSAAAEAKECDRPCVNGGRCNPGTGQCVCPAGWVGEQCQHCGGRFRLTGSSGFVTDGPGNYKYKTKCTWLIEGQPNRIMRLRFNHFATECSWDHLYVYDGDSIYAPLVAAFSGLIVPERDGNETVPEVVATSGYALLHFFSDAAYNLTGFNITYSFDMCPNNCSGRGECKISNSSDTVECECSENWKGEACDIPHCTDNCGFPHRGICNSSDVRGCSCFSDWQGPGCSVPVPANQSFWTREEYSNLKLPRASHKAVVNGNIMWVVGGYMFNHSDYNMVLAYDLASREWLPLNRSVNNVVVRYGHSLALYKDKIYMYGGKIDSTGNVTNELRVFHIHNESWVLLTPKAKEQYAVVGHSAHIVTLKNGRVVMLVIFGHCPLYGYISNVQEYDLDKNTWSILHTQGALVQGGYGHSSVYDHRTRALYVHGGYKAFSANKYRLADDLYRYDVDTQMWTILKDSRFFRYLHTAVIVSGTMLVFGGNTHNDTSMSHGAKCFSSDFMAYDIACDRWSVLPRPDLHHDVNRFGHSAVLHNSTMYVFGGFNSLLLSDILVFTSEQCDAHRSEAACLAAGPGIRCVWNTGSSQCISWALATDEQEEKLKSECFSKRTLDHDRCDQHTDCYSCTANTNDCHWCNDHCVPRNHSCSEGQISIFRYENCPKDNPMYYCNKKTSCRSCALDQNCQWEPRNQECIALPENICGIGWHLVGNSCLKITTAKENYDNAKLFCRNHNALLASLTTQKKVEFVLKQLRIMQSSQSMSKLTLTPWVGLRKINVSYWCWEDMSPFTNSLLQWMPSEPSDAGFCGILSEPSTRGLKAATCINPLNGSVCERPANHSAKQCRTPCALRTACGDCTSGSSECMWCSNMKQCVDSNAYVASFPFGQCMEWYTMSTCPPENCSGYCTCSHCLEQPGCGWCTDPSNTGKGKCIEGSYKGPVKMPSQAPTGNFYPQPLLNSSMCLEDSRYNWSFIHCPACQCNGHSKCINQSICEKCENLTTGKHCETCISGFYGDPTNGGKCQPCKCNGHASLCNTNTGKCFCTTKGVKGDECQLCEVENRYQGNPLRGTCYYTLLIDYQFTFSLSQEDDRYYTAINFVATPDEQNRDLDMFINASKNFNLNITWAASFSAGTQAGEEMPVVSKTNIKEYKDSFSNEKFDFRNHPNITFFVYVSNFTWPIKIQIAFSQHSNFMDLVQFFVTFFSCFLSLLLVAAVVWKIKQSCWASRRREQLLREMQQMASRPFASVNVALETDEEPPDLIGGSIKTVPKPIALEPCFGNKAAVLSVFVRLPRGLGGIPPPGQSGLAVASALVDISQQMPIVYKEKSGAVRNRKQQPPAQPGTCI
Sequence of UniProt Q02252 (Q02252 whole entry, looked up): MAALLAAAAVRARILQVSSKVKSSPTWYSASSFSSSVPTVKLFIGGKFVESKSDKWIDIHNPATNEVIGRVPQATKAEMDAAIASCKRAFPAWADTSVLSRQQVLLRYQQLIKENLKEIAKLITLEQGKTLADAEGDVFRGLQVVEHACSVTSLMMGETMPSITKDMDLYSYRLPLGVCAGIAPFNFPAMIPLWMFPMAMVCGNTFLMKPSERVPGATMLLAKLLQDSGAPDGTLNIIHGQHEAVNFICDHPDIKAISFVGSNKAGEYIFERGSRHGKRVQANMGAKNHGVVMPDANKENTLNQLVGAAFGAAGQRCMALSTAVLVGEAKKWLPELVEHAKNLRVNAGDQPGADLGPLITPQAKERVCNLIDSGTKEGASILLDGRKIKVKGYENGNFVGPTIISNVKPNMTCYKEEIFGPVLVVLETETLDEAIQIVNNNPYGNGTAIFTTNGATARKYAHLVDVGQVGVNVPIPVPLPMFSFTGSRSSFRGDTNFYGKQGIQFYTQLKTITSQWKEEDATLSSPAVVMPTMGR
Sequence of UniProt Q9H7T9 (Q9H7T9 whole entry, looked up): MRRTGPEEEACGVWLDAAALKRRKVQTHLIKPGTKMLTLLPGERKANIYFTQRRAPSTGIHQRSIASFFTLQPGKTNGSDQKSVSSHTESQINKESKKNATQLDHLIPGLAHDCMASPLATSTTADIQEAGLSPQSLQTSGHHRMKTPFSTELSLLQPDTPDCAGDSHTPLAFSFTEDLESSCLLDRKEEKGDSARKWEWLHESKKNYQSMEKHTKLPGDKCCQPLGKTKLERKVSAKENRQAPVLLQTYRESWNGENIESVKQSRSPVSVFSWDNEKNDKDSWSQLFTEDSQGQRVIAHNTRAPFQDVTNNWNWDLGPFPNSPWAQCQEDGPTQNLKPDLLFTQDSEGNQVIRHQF
Sequence of UniProt P55008 (P55008 whole entry, looked up): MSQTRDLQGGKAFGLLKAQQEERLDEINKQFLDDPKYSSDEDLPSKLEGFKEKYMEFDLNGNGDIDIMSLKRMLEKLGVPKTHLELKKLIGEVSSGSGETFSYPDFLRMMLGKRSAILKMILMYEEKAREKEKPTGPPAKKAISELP
Sequence of UniProt P40617 (P40617 whole entry, looked up): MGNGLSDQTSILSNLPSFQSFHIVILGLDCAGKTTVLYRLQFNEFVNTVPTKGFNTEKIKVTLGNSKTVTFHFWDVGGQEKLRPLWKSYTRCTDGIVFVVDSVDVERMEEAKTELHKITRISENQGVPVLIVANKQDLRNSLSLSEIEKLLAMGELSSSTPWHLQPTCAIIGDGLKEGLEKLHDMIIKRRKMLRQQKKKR

Row | Target | log2 fold change (IRAK-1-4 Inhibitor I) | log2 fold change (ibrutinib) | log2 fold change [1] | log2 fold change (ralimetinib) | log2 fold change [2] | log2 fold change [3] | log2 fold change [4] | log2 fold change (pinometostat) | log2 fold change [5] | log2 fold change [6] | log2 fold change [7] | log2 fold change [8] | log2 fold change [9] | log2 fold change [10] | log2 fold change (Nexturastat A) | log2 fold change (vemurafenib) | log2 fold change [11] | log2 fold change [12] | log2 fold change (givinostat) | log2 fold change (barasertib)
1 | BID isoform 2 (UniProt P55957) | 0.052 | 0.008 | -0.039 | -0.038 | -0.053 | 0.105 | 0.012 | -0.018 | -0.047 | 0.074 | -0.054 | -0.02 | 0.029 | 0.012 | -0.056 | 0.117 | 0.001 | 0.016 | -0.001 | -0.01
2 | ADAMTS5 (UniProt Q9UNA0) | 0.064 | 0.127 | 0.036 | 0.141 | – | 0.088 | -0.009 | -0.03 | -0.015 | 0.025 | -0.171 | -0.022 | – | -0.164 | – | -0.095 | – | -0.572 | 0.222 | 0.02
3 | ATXN7L3 isoform 2 (UniProt Q14CW9) | 0.114 | 0.147 | 0.027 | 0.036 | – | 0.066 | -0.053 | 0.093 | 0.018 | – | 0.013 | -0.017 | – | -0.09 | – | – | – | 0.137 | -0.046 | -0.042
4 | ACOX3 (UniProt O15254) | 0.095 | 0.035 | -0.177 | – | 0.061 | 0.022 | – | -0.021 | -0.081 | -0.051 | 0.111 | – | -0.192 | -0.011 | 0.039 | 0.057 | -0.009 | 0.184 | -0.01 | -0.035
5 | ALDH6A1 (UniProt Q02252) | 0.004 | -0.023 | -0.041 | 0.019 | -0.155 | -0.068 | -0.002 | -0.01 | -0.004 | 0.018 | -0.02 | 0.032 | -0.039 | 0.044 | -0.014 | 0.025 | 0.011 | 0.029 | -0.017 | -0.038
6 | ATP7B (UniProt P35670) | -0.022 | -0.033 | 0.077 | 0.043 | 0.003 | 0.011 | 0.015 | 0.056 | -0.124 | 0.061 | -0.005 | -0.113 | 0.028 | 0.032 | -0.013 | -0.001 | 0.032 | 0.036 | -0.005 | -0.02
7 | ATRN (UniProt O75882) | -0.084 | 0.083 | 0.012 | – | -0.02 | 0.033 | – | 0.079 | -0.08 | 0.044 | 0.037 | – | -0.034 | -0.061 | -0.135 | -0.026 | 0.054 | -0.003 | 0.026 | -0.09
8 | AARSD1 (UniProt Q9BTE6) | 0.264 | 0.135 | 0.107 | – | – | -0.13 | – | 0.041 | -0.045 | – | – | – | 0.044 | 0.278 | – | – | 0.206 | 0.027 | -0.285 | 0.119
9 | ATXN3 isoform 1 (UniProt P54252) | -0.031 | 0.028 | 0.065 | 0.018 | – | -0.314 | 0.234 | 0.021 | 0.018 | 0.016 | – | -0.08 | 0.012 | -0.043 | – | 0.005 | 0.04 | -0.016 | 0.02 | 0.179
10 | ALG3 (UniProt Q92685) | -0.081 | -0.022 | -0.08 | -0.08 | -0.034 | -0.267 | -0.038 | -0.075 | -0.037 | -0.045 | 0.108 | 0.002 | 0.113 | 0.376 (active) | 0.008 | -0.076 | 0.123 | -0.079 | -0.09 | 0
11 | ACTBL2 (UniProt Q562R1) | – | 0 | -0.156 | 0.351 | 0.132 | 0.372 | 0.195 | – | 0.406 | – | 0.238 | 0.243 | -0.385 | – | -0.049 | 0.139 | -0.41 | 0.073 | -0.342 | 0.161
12 | BRAF (UniProt P15056) | -0.025 | 0.002 | – | 0.019 | – | -0.044 | -0.031 | 0.047 | 0.003 | 0.056 | 0.15 | – | 0.02 | -0.01 | -0.053 | 0.148 | 0.144 | -0.049 | -0.031 | 0.022
13 | BSCL2 isoform 4 (UniProt Q96G97) | – | 0.069 | -0.109 | – | 0.003 | -0.219 | – | – | -0.122 | 0.023 | – | – | -0.073 | – | -0.174 | 0.179 | -0.043 | -0.124 | 0.052 | 0.199
14 | BRD2 isoform 2 (UniProt P25440) | 0.091 | -0.164 | -0.63 | – | – | 0.042 | – | 0.038 | – | -0.117 | 0.348 | – | 0.039 | 0.076 | – | -0.033 | 0.014 | – | -0.596 | -0.053
15 | ALDH9A1 (UniProt P49189) | – | -0.008 | -0.024 | -0.077 | 0 | -0.27 | 0.185 | – | -0.056 | -0.035 | 0.004 | 0.004 | -0.015 | – | -0.125 | 0.026 | 0.005 | 0.18 | 0.058 | 0.05
16 | BAIAP2 isoform 4 (UniProt Q9UQB8) | – | – | – | – | – | – | – | – | – | 0.053 | 0.034 | – | – | – | – | – | – | – | – | –
17 | AUNIP isoform 2 (UniProt Q9H7T9) | – | – | -0.219 | – | – | -0.134 | – | – | – | -0.141 | 0.113 | – | 0.101 | – | – | 0.081 | 0.073 | – | 0.083 | –
18 | AIF1 (UniProt P55008) | – | 0.012 | 0.028 | -0.112 | 0.035 | -0.033 | 0.07 | – | – | – | -0.042 | -0.039 | -0.056 | – | 0.048 | -0.112 | 0 | – | -0.057 | -0.102
19 | ARMC8 isoform 6 (UniProt Q8IUR7) | – | 0.016 | 0.038 | – | – | 0.053 | – | – | -0.024 | – | – | – | – | – | – | 0.031 | – | – | 0.075 | -0.021
20 | BAP18 isoform 3 (UniProt Q8IXM2) | – | – | – | – | – | 0.074 | – | – | – | -0.183 | – | – | – | – | – | – | – | 0.005 | 0.025 | –
21 | BRAF, A0A2R8Y8E0 | 0.055 | – | 0.156 | 0.059 | – | -0.188 | 0.067 | -0.04 | 0.149 | 0.078 | – | -1.03 (active) | – | -0.021 | – | – | – | -0.078 | -0.006 | –
22 | ARL4A (UniProt P40617) | – | 0.143 | -0.295 | – | – | – | – | – | – | – | – | – | – | – | – | – | – | 0.078 | – | 0.057
23 | ASS1 (UniProt P00966) | – | 0.05 | -0.155 | -0.022 | -0.064 | -0.122 | 0.006 | – | -0.071 | -0.021 | -0.073 | -0.015 | -0.06 | – | 0.023 | -0.042 | 0.003 | 0.004 | 0.031 | -0.063
